Values joined by “and” are separate entries in the source; they are usually repeats but may differ in a detail not shown here. Equal entries are not always repeated. Out of some 5,500 compounds screened, about 2,000 (36%) were called active. Not shown: some 18% with an inconclusive outcome. No stated cut-off is given here; in the data, active means normalized growth mostly below about 0.91 (no sharp cut-off); inconclusive means no clear call, values can overlap the other calls; inactive means mostly above about 0.92. Some of the results follow.
Assay: chemical genetic growth profiling, strain panel (AID 1159580);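 further: tested at 20 µM; growth read once vehicle control cultures reached saturation at 30 °C; 1 = growth at the plate median or of vehicle wells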
Conditions: S. cerevisiae deletion strains, growth OD

Measured: normalized growth

CC1(C)C(=O)C=C[C@@]2(C)C1CC(=O)[C@]1(C)C2CC[C@@]2(C)[C@H](c3ccoc3)OC(=O)[C@H]3O[C@]321 (some centres undefined)
inactive: locus YAL021C, strain ccr4, stronger effect = lower value 1.02 | locus YAL026C, strain drs2, stronger effect = lower value 0.99 | locus YAL030W, strain snc1, stronger effect = lower value 0.981 | locus YBL061C, strain skt5, stronger effect = lower value 0.975 | locus YBR009C, strain hhf1, stronger effect = lower value 1.04 | locus YBR021W, strain FUR4, stronger effect = lower value 0.992 | locus YBR023C, strain chs3, stronger effect = lower value 0.991 | locus YBR171W, strain sec66, stronger effect = lower value 0.98 | locus YBR229C, strain ROT2, stronger effect = lower value 0.999 | locus YBR231C, strain swc5, stronger effect = lower value 1.03 | locus YBR279W, strain paf1, stronger effect = lower value 1.01 | locus YCL016C, strain dcc1, stronger effect = lower value 0.988 | locus YCL029C, strain bik1, stronger effect = lower value 1.02 | locus YCL061C, strain MRC1, stronger effect = lower value 0.988 | locus YCL069W, strain vba3, stronger effect = lower value 0.977 | locus YCR088W, strain abp1, stronger effect = lower value 0.998 | locus YDL005C, strain med2, stronger effect = lower value 0.977 | locus YDL035C, strain GPR1, stronger effect = lower value 0.99 | locus YDL040C, strain nat1, stronger effect = lower value 0.977 | locus YDL074C, strain BRE1, stronger effect = lower value 0.991 | locus YDL101C, strain DUN1, stronger effect = lower value 1.01 | locus YDL134C, strain PPH21, stronger effect = lower value 1.01 | locus YDL185W, strain tfp1, stronger effect = lower value 1.01 | locus YDL192W, strain arf1, stronger effect = lower value 1.01 | locus YDR001C, strain nth1, stronger effect = lower value 0.992 | locus YDR069C, strain doa4, stronger effect = lower value 0.949 | locus YDR101C, strain arx1, stronger effect = lower value 0.991 | locus YDR137W, strain rgp1, stronger effect = lower value 0.989 | locus YDR150W, strain NUM1, stronger effect = lower value 0.995 | locus YDR159W, strain sac3, stronger effect = lower value 1 | locus YDR162C, strain NBP2, stronger effect = lower value 0.962 | locus YDR195W, strain ref2 1.02 | locus YDR297W, strain sur2, stronger effect = lower value 0.994 | locus YDR318W, strain mcm21, stronger effect = lower value 1.01 | locus YDR334W, strain swr1, stronger effect = lower value 0.988 | locus YDR335W, strain msn5, stronger effect = lower value 0.994 | locus YDR388W, stronger effect = lower value 1.02 | locus YDR392W, strain spt3, stronger effect = lower value 0.925 | locus YDR502C, strain sam2, stronger effect = lower value 1.04 | locus YEL003W, strain gim4, stronger effect = lower value 0.975 | locus YEL037C, strain rad23, stronger effect = lower value 0.989 | locus YEL061C, strain CIN8 (second series), stronger effect = lower value 0.996 | locus YEL061C, strain CIN8, stronger effect = lower value 0.986 | locus YER015W, strain faa2, stronger effect = lower value 0.975 | locus YER016W, strain bim1, stronger effect = lower value 0.966 | locus YER110C, stronger effect = lower value 1.02 | locus YER111C, strain swi4, stronger effect = lower value 0.968 | locus YER155C, strain BEM2 (second series), stronger effect = lower value 1.04 | locus YER155C, strain BEM2, stronger effect = lower value 1 | locus YER167W, strain BCK2, stronger effect = lower value 0.986 | locus YFR010W, strain ubp6, stronger effect = lower value 1.02 | locus YGL078C, strain dbp3, stronger effect = lower value 1.02 | locus YGL086W, strain mad1, stronger effect = lower value 1.01 | locus YGL167C, strain pmr1, stronger effect = lower value 0.992 | locus YGL173C, strain kem1, stronger effect = lower value 1.01 | locus YGL227W, strain vid30, stronger effect = lower value 0.994 | locus YGL240W, strain doc1, stronger effect = lower value 1.06 | locus YGL248W, strain PDE1, stronger effect = lower value 1 | locus YGL253W, strain hxk2, stronger effect = lower value 0.981 | locus YGR135W, strain pre9, stronger effect = lower value 1.05 | locus YGR252W, strain gcn5, stronger effect = lower value 1.09 | locus YHR013C, strain ard1, stronger effect = lower value 0.964 | locus YHR027C, strain rpn1, stronger effect = lower value 0.995 | locus YHR030C, strain SLT2, stronger effect = lower value 0.988 and 0.992 | locus YHR079C, strain IRE1 (second series), stronger effect = lower value 1.01 | locus YHR079C, strain IRE1, stronger effect = lower value 0.987 | locus YHR094C, strain hxt1, stronger effect = lower value 1.02 | locus YHR129C, strain ARP1, stronger effect = lower value 0.988 | locus YHR142W, strain chs7, stronger effect = lower value 0.968 | locus YHR200W, strain rpn10, stronger effect = lower value 1.01 | locus YIL066C, strain RNR3, stronger effect = lower value 0.978 | locus YIL073C, strain SPO22, stronger effect = lower value 1.04 | locus YIL125W, strain kgd1, stronger effect = lower value 0.998 | locus YIR030C, strain dcg1, stronger effect = lower value 1.01 | locus YJL092W, strain hpr5, stronger effect = lower value 0.971 | locus YJL095W, strain BCK1 (second series), stronger effect = lower value 0.976 | locus YJL095W, strain BCK1, stronger effect = lower value 1 and 0.983 | locus YJL115W, strain asf1, stronger effect = lower value 0.983 | locus YJL129C, strain trk1, stronger effect = lower value 0.952 | locus YJL134W, strain LCB3, stronger effect = lower value 0.986 | locus YJL154C, strain vps35, stronger effect = lower value 0.978 | locus YJL164C, strain tpk1, stronger effect = lower value 0.985 | locus YJL166W, strain qcr8, stronger effect = lower value 1 | locus YJL168C, strain set2, stronger effect = lower value 1 | locus YJL187C, strain SWE1 (second series), stronger effect = lower value 1.02 | locus YJR066W, strain TOR1, stronger effect = lower value 0.927 | locus YJR075W, strain HOC1, stronger effect = lower value 0.995 | locus YKL009W, strain mrt4, stronger effect = lower value 1 | locus YKL068W, stronger effect = lower value 1 | locus YKL085W, strain MDH1 (second series), stronger effect = lower value 0.992 | locus YKL085W, strain MDH1, stronger effect = lower value 0.992 | locus YKL160W, strain elf1, stronger effect = lower value 0.976 | locus YKL190W, strain CNB1, stronger effect = lower value 0.997 | locus YKR001C, strain vps1, stronger effect = lower value 1.03 | locus YKR026C, strain gcn3, stronger effect = lower value 0.998 | locus YKR091W, strain srl3, stronger effect = lower value 0.974 | locus YLL001W, strain dnm1, stronger effect = lower value 1 | locus YLL026W, stronger effect = lower value 0.997 | locus YLL041C, strain sdh2, stronger effect = lower value 0.982 | locus YLR027C, strain aat2, stronger effect = lower value 1 | locus YLR039C, strain RIC1, stronger effect = lower value 0.886 | locus YLR058C, strain SHM2, stronger effect = lower value 0.996 | locus YLR102C, strain apc9, stronger effect = lower value 1.01 | locus YLR113W, strain HOG1, stronger effect = lower value 1.01 | locus YLR221C, strain rsa3, stronger effect = lower value 1.04 | locus YLR258W, strain gsy2, stronger effect = lower value 0.976 | locus YLR262C, strain YPT6 (second series), stronger effect = lower value 0.972 | locus YLR262C, strain YPT6, stronger effect = lower value 0.897 | locus YLR268W, strain sec22, stronger effect = lower value 0.982 | locus YLR320W, strain mms22, stronger effect = lower value 1.02 | locus YLR330W, strain CHS5, stronger effect = lower value 0.994 | locus YLR342W, strain FKS1 (second series), stronger effect = lower value 0.982 | locus YLR342W, strain FKS1, stronger effect = lower value 0.98 | locus YLR357W, strain rsc2, stronger effect = lower value 0.941 | locus YLR370C, strain arc18, stronger effect = lower value 0.99 | locus YLR371W, strain rom2, stronger effect = lower value 0.998 | locus YLR384C, strain iki3, stronger effect = lower value 0.987 | locus YLR418C, strain cdc73, stronger effect = lower value 1.04 | locus YML016C, strain PPZ1, stronger effect = lower value 0.984 | locus YML032C, strain rad52, stronger effect = lower value 1.02 | locus YML120C, strain ndi1, stronger effect = lower value 0.988 | locus YML124C, strain tub3, stronger effect = lower value 1.01 | locus YMR058W, strain fet3, stronger effect = lower value 1 | locus YMR078C, strain ctf18, stronger effect = lower value 1.01 | locus YMR125W, strain sto1, stronger effect = lower value 0.973 | locus YMR129W, stronger effect = lower value 0.971 | locus YMR205C, strain PFK2, stronger effect = lower value 1.04 | locus YMR223W, strain ubp8, stronger effect = lower value 1.01 | locus YMR231W, strain pep5, stronger effect = lower value 0.982 | locus YMR307W, strain GAS1, stronger effect = lower value 0.868 | locus YNL067W, strain RPL9B, stronger effect = lower value 1.01 | locus YNL071W, strain lat1, stronger effect = lower value 1 | locus YNL128W, strain TEP1, stronger effect = lower value 0.978 | locus YNL183C, strain NPR1, stronger effect = lower value 0.931 | locus YNL209W, strain ssb2, stronger effect = lower value 0.989 | locus YNL233W, strain BNI4, stronger effect = lower value 0.987 | locus YNL248C, strain rpa49, stronger effect = lower value 0.93 | locus YNL250W, strain rad50, stronger effect = lower value 1.03 | locus YNL271C, strain bni1, stronger effect = lower value 1 | locus YNL298W, strain CLA4, stronger effect = lower value 1.03 | locus YNL307C, strain MCK1, stronger effect = lower value 1 | locus YNL322C, strain KRE1 (second series), stronger effect = lower value 0.958 | locus YNR049C, strain mso1, stronger effect = lower value 0.952 | locus YNR052C, strain pop2, stronger effect = lower value 1.03 | locus YOL006C, strain TOP1, stronger effect = lower value 0.987 | locus YOL012C, strain htz1 1.38 | locus YOL147C, strain pex11, stronger effect = lower value 1.01 | locus YOR001W, strain rrp6, stronger effect = lower value 1 | locus YOR061W, strain CKA2, stronger effect = lower value 0.991 | locus YOR069W, strain VPS5, stronger effect = lower value 0.995 | locus YOR070C, strain gyp1, stronger effect = lower value 0.995 | locus YOR080W, strain dia2, stronger effect = lower value 0.986 | locus YOR083W, strain WHI5, stronger effect = lower value 0.907 | locus YOR106W, strain vam3, stronger effect = lower value 0.955 | locus YOR136W, strain idh2, stronger effect = lower value 1.01 | locus YOR144C, strain elg1, stronger effect = lower value 1.01 | locus YOR184W, strain ser1, stronger effect = lower value 0.974 | locus YOR231W, strain MKK1, stronger effect = lower value 0.983 | locus YOR265W, strain rbl2, stronger effect = lower value 0.984 | locus YOR270C, strain vph1, stronger effect = lower value 0.993 | locus YOR290C, strain snf2, stronger effect = lower value 0.976 | locus YOR316C, strain cot1, stronger effect = lower value 1.01 | locus YPL051W, strain arl3, stronger effect = lower value 1 | locus YPL055C, strain LGE1, stronger effect = lower value 1 | locus YPL078C, strain atp4, stronger effect = lower value 0.976 | locus YPL106C, strain sse1, stronger effect = lower value 0.986 | locus YPL240C, strain hsp82, stronger effect = lower value 0.996 | locus YPL241C, strain CIN2, stronger effect = lower value 0.987 | locus YPL256C, strain CLN2, stronger effect = lower value 0.987 | locus YPR119W, strain clb2, stronger effect = lower value 1.01 | locus YPR141C, strain kar3, stronger effect = lower value 1 | locus YPR163C, strain tif3, stronger effect = lower value 1.01 | locus YPR167C, strain met16, stronger effect = lower value 1.01 | strain wtn01, stronger effect = lower value 1

From PubChem BioAssay AID1159580 (chemical genetic matrix, 2015)
